# High-throughput results from PubChem BioAssay.
# Sampled rows, rich in hits. Any-hit rate of the full collection: about 7.3%.
# RORg inh: ROR gamma (mouse) transcription inhibition. P51450. Drosophila S2 Gal4-RORgamma UAS-luciferase reporter, 20 h. Potency, µM (highest dose often 53.6 µM), most hits filed as inhibitors. hit rate 5.4% among 310,000; further: nearly all actives have a fitted effect of over 60% in size
# Target sequence (P51450 whole entry, looked up, the tested form may be a part): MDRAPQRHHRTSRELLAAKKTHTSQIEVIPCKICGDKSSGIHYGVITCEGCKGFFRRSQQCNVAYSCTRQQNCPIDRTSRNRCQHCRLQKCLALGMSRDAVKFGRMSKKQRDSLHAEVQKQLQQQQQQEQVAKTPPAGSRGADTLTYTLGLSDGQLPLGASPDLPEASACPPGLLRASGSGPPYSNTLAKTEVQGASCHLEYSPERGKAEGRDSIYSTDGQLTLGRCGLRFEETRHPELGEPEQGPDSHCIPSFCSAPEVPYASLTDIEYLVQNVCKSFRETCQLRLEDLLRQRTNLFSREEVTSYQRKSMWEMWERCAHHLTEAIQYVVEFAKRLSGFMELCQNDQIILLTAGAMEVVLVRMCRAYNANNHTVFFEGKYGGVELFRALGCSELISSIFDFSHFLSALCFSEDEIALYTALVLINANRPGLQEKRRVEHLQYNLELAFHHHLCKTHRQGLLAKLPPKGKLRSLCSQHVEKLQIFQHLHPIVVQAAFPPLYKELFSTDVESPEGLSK
#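 Stably transfected Drosophila Schneider cells are the test system, with ROR gamma fused to Gal4 and luciferase under UAS control; luminescence is read after 20 hr of 700 uM copper sulfate induction at ambient temperature.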
# Tau ThT inhib: inhibitors of human tau fibril formation, thioflavin T binding; P10636; recombinant tau K18 P301L, heparin-induced fibrillization, ThT fluorescence; Potency, µM (doses to about 57.4 µM), most hits filed as inhibitors; hit rate 2.1% among 270,000; AID 1460; further: nearly all actives have a fitted effect of over 55% in size
#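 K18 P301L tau (15 uM + 0.24 uM Alexa 594-tagged), heparin 20 uM, NaOAc pH 7, 6 h 37 C; ThT 30 uM, 1 h RT, ex 450/em 510 nm.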
# Tau fluor cs: counter-screen for tau fibril formation inhibitors; tau K18 P301L Alexa594 fluorescence, heparin fibrillization; hit rate 0.93% among 280,000; AID 1463; Potency, µM (series often up to 57.7 µM); further: nearly all actives have a fitted effect of over 55% in size
#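 Human tau K18 P301L (15 uM unlabeled, 0.24 uM Alexa 594-labeled) in 100 mM sodium acetate pH 7 with 20 uM heparin, 6 hr at 37 C. ThT 30 uM added, 1 hr ambient; Alexa 594 FP and total fluorescence read at 555/632 nm.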
# Tau FP inhib: tau fibrillization inhibition (FP); K18 P301L tau heparin fibrillization, Alexa594 FP, 6 h; hit rate 0.39% among 280,000; P10636; Potency, µM (doses to about 57.7 µM), most hits filed as inhibitors; further: nearly all actives have a fitted effect of over 55% in size
#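 Recombinant K18 P301L […], labeled with Alexa 594 at 0.24 uM over 15 uM unlabeled; heparin inducer 20 uM final; 37 C, 6 hr; FP endpoint.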
# Gal4-VP16 FLuc: counter-screen for ROR gamma inhibitors: Gal4-VP16 reporter. Potency, µM (highest dose often 53.6 µM), usual class: inhibitors. Drosophila S2 Gal4-VP16 UAS-luciferase, luminescence, 20 h. hit rate 3.5% among 310,000;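 further: Gal4-VP16 expression switched on by copper sulfate through the metallothionein promoter; nearly all actives have a fitted effect of over 50% in size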
# Numbers stand for hits; – = inactive; ? = inconclusive; · = not tested or not shown; [ ] = remark or other dose. The call rests on the fitted dose curve; in most records, active means well fitted curve in the direction sought with a large enough effect; inconclusive means small, poorly fitted or top-dose-only effect, or another doubt; inactive means no such curve, though single readings can be large; an effect the other way counts as inactive or inconclusive.
SMILES,RORg inh,Tau ThT inhib,Tau fluor cs,Tau FP inhib,Gal4-VP16 FLuc
O=C(CSc1cccc2cccnc12)N/N=C/c1cccc(O)c1,–,?,–,–,–
Cc1cccc(Nc2c(-c3cccs3)nc3nc(C)cc(C)n23)c1,·,–,–,–,·
CCc1ccc(C2=CC(c3cc(Br)ccc3F)n3ncnc3N2)cc1 (centres undefined),?,?,–,–,14.1µM
Cc1ccc(NC(=O)CCCSc2ccccc2)cc1S(=O)(=O)N1CCOCC1,?,–,–,–,–
COc1ccccc1/C=C1\SC(=S)N(C(C(=O)O)c2ccccc2)C1=O (centres undefined),–,?,–,–,–
CCOCCn1c(CN2CCN(c3ccc(F)cc3)CC2)nc2c1c(=O)n(C)c(=O)n2C,–,–,–,–,?
Cc1cccc(C)c1NC1=NC(=S)N(c2ccc(C(=O)O)cc2)C12CCCCC2,–,–,–,–,–
Cc1onc(-c2c(F)cccc2Cl)c1C(=O)Nc1nccs1,13µM,–,–,–,?
COC(=O)C1(C(=O)OC)C/C=C\Cc2ccccc2[C@@H]1C[N+](=O)[O-],–,–,–,–,–
O=c1c2cc(N3CCOCC3)ccc2[nH]c(=S)n1Cc1ccco1,14.1µM,?,?,?,?
CC(=O)c1c(C)[nH]c(C(=O)Nc2cc(C)cc(C)c2)c1C,?,?,?,–,–
Cc1cccc(C(=O)N2CCCC(N3CCN(c4ccccc4)CC3)C2)n1 (centres undefined),–,·,·,·,–
Cc1ccc(/C=C2\CCCC3=C2NC(=S)NC3c2ccc(C)cc2)cc1 (centres undefined),–,?,–,–,–
Cc1c(Nc2cc(Cl)c3nonc3c2[N+](=O)[O-])c(=O)n(-c2ccccc2)n1C,4µM,4µM,10µM[quencher],?,4µM
Cc1cc(C)cc(NC(=O)/C=C/c2ccc([N+](=O)[O-])s2)c1,–,?,–,–,–
O=C(Nc1ccc(F)c(Cl)c1)N1CCC(CN2CCOCC2)CC1,·,–,–,–,·
Cc1ccc2nc(-c3ccccc3)c(CN3CCN(c4ccccc4F)CC3)n2c1,8.9µM,–,–,–,?
CNC(=S)N/N=C/c1ccc(N(C)C)cc1,1.6µM,?,–,–,7.1µM
Cc1cc(C)c(S(C)(=O)=O)c(NN)n1,2µM,?,–,–,–
CSc1cccc(NC(=O)N2CCN(c3cc(-c4noc(C)n4)ccc3C)CC2)c1,·,–,–,?,·
COc1cccc(NC(=O)Cn2c(=O)n(Cc3ccccc3)c(=O)c3ccccc32)c1,·,–,–,?,·
O=C(O)c1ccc(NC2=C(Cl)C(=O)c3ccccc3C2=O)cc1,?,1.41µM,1.78µM[quencher],3.55µM,–
CCn1nc(C)c(/C=N/NC(=S)Nc2ccc(Cl)cc2Cl)c1C,1.78µM,?,–,–,6.31µM
Cc1cc(C(=S)N2CCOCC2)c(C)n1-c1ccc(Cl)cc1,–,–,–,–,–
CCCC(=O)NC(=S)Nc1cccc(NC(=O)c2ccccc2Cl)c1,?,–,–,–,?
SMILES,RORg inh,Tau ThT inhib,Tau fluor cs,Tau FP inhib,Gal4-VP16 FLuc
FC(F)(F)c1ccccc1-n1c(CN2CCCCC2)n[nH]c1=S,11µM,·,–,–,–
Brc1ccc(-n2cnc(-c3ccccc3)c2)cc1,–,·,·,·,–
CN(c1ccccc1)S(=O)(=O)c1nnc(NC(=O)c2ccccc2)s1,·,?,–,–,·
CCc1cccc2c(C(=O)COC(=O)/C=C/c3ccc(O)c(OC)c3)c[nH]c12,?,?,15.8µM[quencher],–,–
Cc1c(C)c2ccc(OCC(=O)Nc3ccccc3C(N)=O)cc2oc1=O,–,·,·,·,–
CCOC(=O)c1ccc(NC(=O)c2nc[nH]c2C(=O)NCCCCCNC(=O)OC(C)(C)C)cc1,11.2µM,?,?,?,?
O=C(Nc1c(O)c2ccccc2oc1=O)c1ccccc1Cl,·,–,–,–,·
CC1CCN(C2=C(NS(=O)(=O)c3ccc(Cl)cc3)C(=O)c3ccccc3C2=O)CC1,11µM,?,?,–,?
COc1ccccc1NCC(=O)N/N=C/c1cccnc1,–,–,–,–,–
CCCCN(CC)Cc1ccc(CNC(=O)Nc2ccc(F)cc2)o1,–,–,–,–,–
O=C(O)/C=C\C(=O)Nc1ccc(N2CCN(c3ccc(Cl)c(Cl)c3)CC2)cc1,–,2.2µM,?,?,–
O=C(c1cc[n+]([O-])cc1)N1CCCC(N2CCN(c3cccc(C(F)(F)F)c3)CC2)C1 (centres undefined),1.3µM,·,·,·,–
